# Measured values: the supplement of paper PMC3545927
# The list shows a part of the results. No count for the full screen is at hand.
# Molecular target: furin, P09958
# Test: furin cleavage Z-score vs untreated control; higher = more cleavage, active = 3.5 or more, inactive = 1 or less, 8 variable residues between constant flanks
# Method in brief: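 Purified furin digested bead-held 8-mer peptide–cDNA fusions at 1:10 enzyme:substrate in 0.01 ml of 50 mM HEPES pH 7.5 with CaCl2 and NaCl for 7.5, 15 or 30 min. The cleavage Z-score compares sequencing counts of released DNA with furin-free reactions on a log scale, with lowess adjustment and median absolute deviation scaling.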
# Chain of furin, P09958 (P09958 whole entry): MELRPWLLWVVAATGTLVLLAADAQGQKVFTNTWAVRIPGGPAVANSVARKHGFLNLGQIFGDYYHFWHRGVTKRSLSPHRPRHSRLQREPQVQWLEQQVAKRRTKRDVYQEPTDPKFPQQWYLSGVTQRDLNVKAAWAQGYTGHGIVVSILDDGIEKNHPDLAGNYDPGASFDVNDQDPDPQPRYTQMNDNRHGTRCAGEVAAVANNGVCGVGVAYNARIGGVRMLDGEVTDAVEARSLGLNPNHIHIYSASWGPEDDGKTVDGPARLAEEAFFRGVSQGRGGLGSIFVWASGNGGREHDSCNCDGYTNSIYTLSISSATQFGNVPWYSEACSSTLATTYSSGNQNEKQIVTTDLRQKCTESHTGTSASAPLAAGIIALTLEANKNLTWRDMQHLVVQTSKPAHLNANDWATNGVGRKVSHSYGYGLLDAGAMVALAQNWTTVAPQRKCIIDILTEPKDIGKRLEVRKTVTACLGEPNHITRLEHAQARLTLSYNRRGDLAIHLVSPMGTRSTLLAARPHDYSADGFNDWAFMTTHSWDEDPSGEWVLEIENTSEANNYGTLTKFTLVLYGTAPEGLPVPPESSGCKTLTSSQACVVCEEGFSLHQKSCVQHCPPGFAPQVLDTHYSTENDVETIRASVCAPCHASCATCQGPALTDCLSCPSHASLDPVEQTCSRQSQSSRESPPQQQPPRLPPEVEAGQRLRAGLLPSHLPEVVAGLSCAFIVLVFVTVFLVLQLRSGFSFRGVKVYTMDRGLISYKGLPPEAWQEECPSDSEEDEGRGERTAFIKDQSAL
Sequence,furin cleavage Z-score (7.5 min),furin cleavage Z-score (15 min),furin cleavage Z-score (30 min)
CAEANAEDVVAGNASASA [HC1366],0.916 (inactive),-1.42 (inactive),-0.854 (inactive)
CAKHMWNFISAGNASASA [HC1042],-0.105 (inactive),-0.376 (inactive),-0.363 (inactive)
CAITGHRMAWAGNASASA [HC317],-0.992 (inactive),-0.446 (inactive),-1.11 (inactive)
CAPVYCFTPSAGNASASA [HC413],0.856 (inactive),1.3,0.586 (inactive)
CARSPRSPPGAGNASASA [FS-3091],2.88,4.13 (active),4.13 (active)
CARSARSPPGAGNASASA [FS-3074],-0.433 (inactive),-0.609 (inactive),-0.311 (inactive)
CARSKRNIIGAGNASASA [FS-1869],6.5 (active),8.47 (active),8.95 (active)
CARSKRCSCSAGNASASA [FS-2809],0.463 (inactive),-0.402 (inactive),1.36
CARSKRSSSHAGNASASA [FS-2184],7.92 (active),8.7 (active),6.8 (active)
CARSSRSPPGAGNASASA [FS-3098],-0.0484 (inactive),0.711 (inactive),1.37
CARSKRDPIIAGNASASA [FS-3206],-1.19 (inactive),0.347 (inactive),1.06
CAVPPRYPRDAGNASASA [FS-311],5.8 (active),6.12 (active),6.06 (active)
CARYPRDVRDAGNASASA [FS-2538],8.26 (active),9.51 (active),6.93 (active)
CARSLREFEEAGNASASA [FS-3087],-2.22 (inactive),0.955 (inactive),0.853 (inactive)
CARYPRNVEEAGNASASA [FS-2850],4.99 (active),7.34 (active),7.13 (active)
CARYQRSHDDAGNASASA [FS-2320],0.707 (inactive),-0.328 (inactive),0.764 (inactive)
CARRWREVEEAGNASASA [FS-2803],-0.554 (inactive),-1.56 (inactive),0.0666 (inactive)
CAATPCSAHLAGNASASA [HC2463],0.828 (inactive),1.41,1.31
CARHADVIPVAGNASASA [HC728],-2.29 (inactive),-0.0929 (inactive),-1.98 (inactive)
CAAEVIAPAVAGNASASA [HC1032],-0.225 (inactive),-0.402 (inactive),-0.162 (inactive)
CAVVCCSWSYAGNASASA [HC2048],-1.44 (inactive),-0.879 (inactive),-0.0857 (inactive)
CANDSRHLRNAGNASASA [FS-1647],0.543 (inactive),0.626 (inactive),1.57
CANDSRLKRQAGNASASA [FS-1038],6.07 (active),5.6 (active),6.15 (active)

Sequence,furin cleavage Z-score (7.5 min),furin cleavage Z-score (15 min),furin cleavage Z-score (30 min)
CAILWRLKRQAGNASASA [FS-1215],10.9 (active),9.84 (active),7.41 (active)
CANRARFRRAAGNASASA [FS-64],8.77 (active),9.51 (active),7.84 (active)
CAVVCRSMSYAGNASASA [HC90],1.85,0.752 (inactive),0.571 (inactive)
CAFSHRQVRYAGNASASA [FS-929],0.403 (inactive),1.8,2.61
CAFRARFRRLAGNASASA [FS-526],10.4 (active),12.1 (active),9.87 (active)
CAFRARQIRYAGNASASA [FS-419],2.8,5.19 (active),2.15
CALNKSFRRAAGNASASA [FS-354],0.697 (inactive),-0.445 (inactive),1.37
CADCTTPCSGAGNASASA [HC1951],0.95 (inactive),0.00642 (inactive),1.2
CAMEECSQVLAGNASASA [HC1750],1.44,-0.739 (inactive),1.26
CALPYLVAYQAGNASASA [HC952],0.718 (inactive),-1.65 (inactive),-1.41 (inactive)
CAVGDLCGSVAGNASASA [HC299],-0.438 (inactive),-0.375 (inactive),1.2
CAFLTRVEAQAGNASASA [HC585],-0.981 (inactive),1.44,-1 (inactive)
CACSTRVRRQAGNASASA [FS-120],11 (active),8.81 (active),7.5 (active)
CAVPERCRRQAGNASASA [FS-1580],6.62 (active),9.1 (active),6.98 (active)
CALPKRVRRQAGNASASA [FS-1029],11.3 (active),12.3 (active),8.74 (active)
CAVPYFVRVQAGNASASA [HC615],-1.87 (inactive),0.165 (inactive),-0.325 (inactive)
CATTPCSPSWAGNASASA [HC1899],0.637 (inactive),0.489 (inactive),-0.787 (inactive)
CAPEFFTELDAGNASASA [HC1220],-0.864 (inactive),-0.533 (inactive),-1.32 (inactive)
CAQRQPFPRDAGNASASA [FS-951],0.0863 (inactive),0.099 (inactive),-1.03 (inactive)
CAFVQRVFRDAGNASASA [FS-776],-0.109 (inactive),-0.244 (inactive),0.515 (inactive)
CALQERVPRDAGNASASA [FS-1366],7.28 (active),7.82 (active),7.62 (active)
CAAVQRVPRDAGNASASA [FS-1312],6.89 (active),6.58 (active),5.33 (active)
